Source: the supplement of paper PMC7726561
Over roughly 1,100 sequences, “thermal melting temperature (Tm) of peptide-HLA complex” has its median near 58; the lowest 2% begin near 42. The sample as a whole holds a higher share of the lowest values than the screen did.

molecular target: HLA-A*02:01; assay: thermal melting temperature (Tm) of peptide-HLA complex; higher = more thermostable pHLA complex; conditions: C1R-A*02:01
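Note: lysates heated 10 min at 37–73 °C, complexes pulled down with pan-HLA I antibody, peptide signal by DIA-MS relative to 37 °C, Tm where half the complex is unfolded.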

Q: With SLAGGLDDMKA as the sequence, how does the thermal melting temperature read?
A: 45.1 °C

Q: How did the thermal melting temperature turn out when ALDRDNFEL was run?
A: 47.8 °C

Q: For KLNATNIEL, which thermal melting temperature is on record?
A: 51.5 °C

Q: Which thermal melting temperature does the source give for YQIAEQFRV here?
A: 61.3 °C

Q: With ALMPVLNQV as the sequence, how does the thermal melting temperature read?
A: 58.7 °C

Q: With LLYDGKLSSA as the sequence, how does the thermal melting temperature read?
A: 59.4 °C

Q: LLVDVEPKV was tested. Which thermal melting temperature did it give?
A: 55.5 °C

Q: With QMISRIEYV as the sequence, how does the thermal melting temperature read?
A: 59.7 °C

Q: With KLTENLVAL as the sequence, how does the thermal melting temperature read?
A: 59 °C

Q: FLNKEITSV was tested. Which thermal melting temperature did it give?
A: 59.6 °C

Q: For TLLTFFHEL, which thermal melting temperature is on record?
A: 57.4 °C

Q: Which thermal melting temperature does the source give for YLPEDFIRV here?
A: 61.4 °C

Q: FVMETFVHL was tested. Which thermal melting temperature did it give?
A: 57 °C

Q: With ILTEAIKAA as the sequence, how does the thermal melting temperature read?
A: 59.3 °C

Q: TLLTDPPTA was tested. Which thermal melting temperature did it give?
A: 59.5 °C

Q: For VMFGGKQVVV, which thermal melting temperature is on record?
A: 57.5 °C

Q: With KLFNEFIQL as the sequence, how does the thermal melting temperature read?
A: 57.8 °C

Q: SLYSQVHQI was tested. Which thermal melting temperature did it give?
A: 60.2 °C

Q: For NLYEEWTQV, which thermal melting temperature is on record?
A: 59.9 °C

Q: For VLMTQQPRPVL, which thermal melting temperature is on record?
A: 48.8 °C

Q: How did the thermal melting temperature turn out when YLTAFTKNL was run?
A: 60.8 °C

Q: GLPRFGIEMV was tested. Which thermal melting temperature did it give?
A: 60.1 °C

Q: Which thermal melting temperature does the source give for KQTDLEITV here?
A: 57.5 °C

Q: How did the thermal melting temperature turn out when NVIERLQEA was run?
A: 57.2 °C

Q: Which thermal melting temperature does the source give for RVISELQEA here?
A: 40.7 °C

Q: How did the thermal melting temperature turn out when AQFEHTILL was run?
A: 58.1 °C

Q: QLAQFVHEV was tested. Which thermal melting temperature did it give?
A: 62.3 °C

Q: How did the thermal melting temperature turn out when ALADFAELLRA was run?
A: 62 °C

Q: Which thermal melting temperature does the source give for NLLEIAPHL here?
A: 52.1 °C

Q: Which thermal melting temperature does the source give for SLLDPVPEV here?
A: 62.5 °C

Q: Which thermal melting temperature does the source give for ELMEQVPHI here?
A: 48.9 °C

Q: For TLSQAIVKV, which thermal melting temperature is on record?
A: 54.1 °C

Q: For RIIDTVAQV, which thermal melting temperature is on record?
A: 60.6 °C

Q: GLVDKLQAL was tested. Which thermal melting temperature did it give?
A: 55.6 °C

Q: KVLGIVVGV was tested. Which thermal melting temperature did it give?
A: 61 °C

Q: NQIEDNDDFQL was tested. Which thermal melting temperature did it give?
A: 42 °C
